For assay [1], the target named is Cellular tumor antigen p53 (Homo sapiens) (UniProt P04637). Briefly: Primary qHTS for small molecule compounds that upregulate eGFP-tagged delta133p53alpha (in N-terminal) cells. (AID 2060322). Further: nearly all actives have a fitted effect of over 75% in size. Further: potency means the concentration at half of the fitted maximal effect.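 On activation: series mostly up to about 56 µM; 0% = DMSO vehicle and 100% = reference activator.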 As to conditions: NCI-H358 eGFP-delta133p53alpha fluorescence, 24 h; activation: stronger effect = higher value. Put shortly: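 NCI-H358 cells pre-induced 24 h with 10 ng/ml doxycycline to express N-terminal eGFP-delta133p53alpha, then dosed 24 h at 37C without doxycycline; fixed, Hoechst-stained, GFP intensity by laser scanning cytometry, normalized to DMSO (0%) and 57.5 uM 5-azacytidine (100%).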

Assay [2] concerns the target Aldehyde dehydrogenase, mitochondrial (Homo sapiens) (UniProt P05091). The assay can be described thus: qHTS for Inhibitors of the Aldehyde Dehydrogenase Family (ALDH2) Primary screen (AID 2061308).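 Further: plate controls were vehicle for no effect and reference inhibitor for full effect; nearly all actives have a fitted effect of over 55% in size.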 A general note: qHTS replaces the single test concentration by a dilution series.
Assay [3] deals with Retinaldehyde dehydrogenase 3 (Homo sapiens) (UniProt P47895). Briefly: qHTS for Inhibitors of the Aldehyde Dehydrogenase Family (ALDH1A3) Primary screen (AID 2061315).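 Further: plate controls were DMSO vehicle for no effect and reference inhibitor for full effect.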

Records with an inconclusive call do not appear. Values without a mark were called inactive. Activity calls are given as the source filed them. The call rests on the fitted dose curve; in most records, active means well fitted curve in the direction sought with a large enough effect; inconclusive means small, poorly fitted or top-dose-only effect, or another doubt; inactive means no such curve, though single readings can be large; an effect the other way counts as inactive or inconclusive. Numbered stars: 1 amine (or outer) side, 2 acyl side, 3 side chain; on linkers, the order of the positions; unused ones are H or OH. Bridge positions count the residues as written; N and C are the ends. Peptide text beside a SMILES is read from it. X4 = O=C(CCC[*:2])[*:1]

This is an account of results in PubChem BioAssay (NCATS).

Sequence of Cellular tumor antigen p53 (Homo sapiens) (P04637 whole entry, looked up): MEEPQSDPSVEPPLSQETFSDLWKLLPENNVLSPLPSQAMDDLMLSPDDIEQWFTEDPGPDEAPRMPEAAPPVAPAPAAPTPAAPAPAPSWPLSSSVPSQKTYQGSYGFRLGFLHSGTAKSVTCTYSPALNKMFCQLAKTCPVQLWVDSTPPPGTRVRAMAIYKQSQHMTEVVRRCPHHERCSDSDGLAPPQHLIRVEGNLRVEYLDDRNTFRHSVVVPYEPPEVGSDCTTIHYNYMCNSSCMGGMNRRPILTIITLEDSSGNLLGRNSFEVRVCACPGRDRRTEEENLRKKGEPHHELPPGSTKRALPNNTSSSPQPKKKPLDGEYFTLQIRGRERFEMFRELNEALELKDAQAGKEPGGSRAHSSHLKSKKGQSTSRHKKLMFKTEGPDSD

Consider `CC(=O)OCC1=CCC2C(C)(C)CCCC2(C)C12CCC(C)(CC(=O)O)O2` (configuration not stated), for which, in assay [1], the activation is 25.9%. Further, the Potency entry in assay [2] and in assay [3] was “inactive” throughout.

With `C=C1C(=O)OC2CC(C)C(CCC(C)=O)=CCC12` (configuration not stated), the Potency in assay [1] is 16.9 µM (active). Also, the Potency entry in assay [2] and in assay [3] was “inactive” throughout.

For the compound `C=C(C=O)[C@]1(O)C[C@@]2(C)C(=CC1=O)C=C[C@H](OC(=O)/C=C/C=C/[C@H](C)CC)[C@@H]2C`, in assay [1], the Potency is 4.65 µM (active). Besides, the Potency entry in assay [2] and in assay [3] was “inactive” each time.

Regarding `C[C@@H]1CC[C@]2(C(=O)O[C@@H]3O[C@H](CO)[C@@H](O)[C@H](O)[C@H]3O)CC[C@]3(C)C(=CCC4[C@@]5(C)C[C@@H](O)[C@H](O)[C@@](C)(C(=O)O[C@H]6[C@H](O)C[C@@]7(C)C(CC[C@]8(C)C7CC=C7[C@H]9[C@](C(=O)O[C@@H]%10O[C@H](CO)[C@@H](O)[C@H](O)[C@H]%10O)(CC[C@@H](C)[C@@]9(C)O)CC[C@]78C)[C@@]6(CO)C(=O)O)C5CC[C@]43C)[C@@H]2[C@]1(C)O` (some centres not stated), the activation in assay [1] was 0%. Besides, the values for the activity change, negative = inhibition in assay [2] and in assay [3] were -16.3% [at 11.2 µM] and -6.62% [at 11.2 µM], respectively.

With `O=C(O[C@@H]1O[C@H](CO)[C@@H](O)[C@H](O)[C@H]1O)c1ccccc1`, the activation in assay [1] is -9.82%. For the same compound, the Potency entry in assay [2] and in assay [3] was “inactive” throughout.

On to `CC1C=CC2CCCCC2C1CCC1CC(O)CC(=O)O1` (configuration not stated), for which the activation in assay [1] was -0.893%. Moreover, the Potency result in assay [2] and in assay [3] was “inactive” throughout.

Regarding `COC(=O)CCSCc1ccc(-c2onc(C)c2NC(=O)OC(C)c2ccccc2Cl)cc1` (configuration not stated), the activation in assay [1] was -5.25%. In addition, the Potency result in assay [2] and in assay [3] was “inactive” each time.

For the compound `COC(=O)c1ccnc(-c2cc(C(=O)NCCc3ccccc3)ccn2)c1`, the activation in assay [1] was 3.67%. In addition, the Potency entry in assay [2] and in assay [3] was “inactive” in each case.

Take `CC[C@H](C)[C@@H]1NC(=O)[C@H](Cc2ccc(OC)cc2)NC(=O)CCCSC[C@@H](C(=O)N2CCC[C@H]2C(=O)N[C@@H](CC(C)C)C(=O)NCC(N)=O)NC(=O)[C@H](CC(N)=O)NC(=O)[C@H](CCC(N)=O)NC1=O` (Y(Me)IQNCPLG-NH2; linker N-5 via X4): the activation in assay [1] is -10.3%. Besides, the Potency entry in assay [2] and in assay [3] was “inactive” in each case.

Consider `Nc1nc2c(nc(Br)n2[C@@H]2O[C@@H]3COP(=O)(O)O[C@H]3[C@H]2O)c(=O)[nH]1`, for which, in assay [1], the activation was -14.3%. The Potency entry in assay [2] and in assay [3] was “inactive” each time.

As to `COC1C(O)C(OC2CCC3(C)C(CCC45CCC6C7(COC(=O)C7)OC4(O)C6(C)CCC35)C2)OC(C)C1OC1OC(CO)C(OC2OC(CO)C(O)C(O)C2O)C(O)C1O` (configuration not stated), the activation in assay [1] was 1.53%. Further, the Potency result in assay [2] and in assay [3] was “inactive” throughout.

`C=C1CC[C@@]2(OC1)O[C@H]1CC3[C@@H]4CC=C5C[C@H](O[C@H]6OC[C@@H](O)C(O)[C@@H]6O[C@@H]6O[C@@H](C)[C@H](O)[C@@H](O[C@@H]7O[C@H](CO)[C@@H](O)[C@H](O)[C@H]7O)[C@H]6O)C[C@@H](O)[C@]5(C)C4CC[C@]3(C)[C@H]1[C@@H]2C` (some centres not stated): in assay [1], the activation is -6.25%. Further, the Potency entry in assay [2] and in assay [3] was “inactive” throughout.

As to `O=C(Nc1cc(C(F)(F)F)ccc1N1CCCCC1)c1ccncc1`, the activation in assay [1] is -17.9%. Also, the Potency entry in assay [2] and in assay [3] was “inactive” throughout.

For `C=C1CCC2C(C)(C(=O)OC)CCCC2(C)C1CCC(C)CC(=O)O` (configuration not stated), the activation in assay [1] is -13%. Also, the Potency result in assay [2] and in assay [3] was “inactive” throughout.

Consider `C[C@]12CCC[C@](C)(C(=O)O)C1CCC13CC(CO)C(CCC12)C3` (some centres not stated), for which the activation in assay [1] was -19.1%. For the same compound, the Potency entry in assay [2] and in assay [3] was “inactive” in each case.

Take `CC1(C)CCCC2(C)C1C(O)C=C(CO)C2(O)C(=O)O` (configuration not stated): the activation in assay [1] is -13.7%. In addition, the Potency result in assay [2] and in assay [3] was “inactive” each time.

On to `CCC(C)/C=C(C)/C=C/C1=CC2=C(Cl)C(=O)C(C)(OC(C)=O)C(=O)C2=CN1C(CCC(=O)O)C(=O)O` (configuration not stated), for which the activation in assay [1] is -13%. Moreover, the Potency entry in assay [2] and in assay [3] was “inactive” in each case.

In the case of `CC(C)CC1(C(=O)OCc2ccc(O[C@@H]3O[C@H](CO)[C@@H](O)[C@H](O)[C@H]3O)cc2)CC(=O)OC(C(=O)O)CC(=O)OCC2OC(O1)C(OC(=O)/C=C/c1ccc(O)cc1)C(O)C2O` (some centres not stated), the activation in assay [1] is 3.05%. The Potency entry in assay [2] and in assay [3] was “inactive” in each case.

`CC(NC(=O)c1ccccc1N)C(=O)O` (configuration not stated): in assay [1], the activation was -20.6%. In addition, the Potency entry in assay [2] and in assay [3] was “inactive” each time.

In the case of `COC(=O)C[C@H]1C(C)(C)[C@H](OC(C)=O)C2CC3=C4CC(=O)O[C@@H](c5ccoc5)[C@]4(C)CCC3[C@@]1(C)C2=O` (some centres not stated), the activation in assay [1] was 2.68%. The Potency result in assay [2] and in assay [3] was “inactive” in each case.

Regarding `O=S(=O)(c1ccccc1)N(CC(F)(F)F)c1ccc(C(O)(C(F)(F)F)C(F)(F)F)cc1`, in assay [1], the activation is -3.67%. Besides, the Potency result in assay [2] and in assay [3] was “inactive” in each case.

For the compound `C[C@@H]1C[C@@H](O)[C@@]23CO[C@]2(CO)C[C@@H](O)CC3[C@@]12CC(c1ccoc1)OC2=O` (some centres not stated), the activation in assay [1] was -7.14%. The Potency entry in assay [2] and in assay [3] was “inactive” each time.

On to `COc1ccc(C2C(C(=O)O)C(C(=O)O)C2c2ccc(OC)cc2O[C@@H]2O[C@H](CO)[C@@H](O)[C@H](O)[C@H]2O)c(O[C@@H]2O[C@H](CO)[C@@H](O)[C@H](O)[C@H]2O)c1` (some centres not stated), for which the activation in assay [1] is 7.63%. Moreover, the Potency entry in assay [2] and in assay [3] was “inactive” each time.

Consider `COc1ccc(Sc2ccc(NC(=O)c3ccccc3Cl)cc2C#N)cc1`, for which the activation in assay [1] is 20.3%. Besides, the Potency entry in assay [2] and in assay [3] was “inactive” each time.
